# Laboratory results reported in PubChem BioAssay (Tox21).
# Inconclusive results are not listed. A call without a number means that no potency is given here. Calls of active or inactive are those of the source. Calls follow the shape of the dose curve; as a rule, active = well fitted activation curve with a large enough effect in the repeat runs; inconclusive = weak or mixed curves; inactive = flat fitted curve, though single readings scatter.
# Assay: A CellTox Green Cytotoxicity Assay to monitor cytotoxicity in HEK293 cells - 8 hour (AID 1224884); also: nearly all actives have a fitted effect of over 35% in size
# Conditions: CellTox Green fluorescence; series mostly up to 76.8 µM
# Method in brief: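 HEK293 cells premixed with CellTox Green dye were seeded at 600 cells/well and left 5 h at 37 C/5% CO2 before pin transfer of 23 nL compound in DMSO. Fluorescence from dye bound to dead-cell DNA was read during 40 h treatment.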
SMILES,cytotoxicity increase,Potency
Nc1ccc(S(=O)(=O)Nc2ccnn2-c2ccccc2)cc1,1.9% [at 15.8 µM] (inactive),
Nc1c2c(nc3ccccc13)CCCC2O (stereo not given),,inactive
C[N+](C)(C)CCCCCC[N+](C)(C)C,,inactive
CCc1ccc(O)c(OC)c1,,inactive
OC(CCN1CCCCC1)(c1ccccc1)C1CC2C=CC1C2 (stereo not given),,inactive
C=CCS(=O)(=O)O,,inactive
CN(C(=O)c1c(O)c2ccccc2n(C)c1=O)c1ccccc1,,inactive
COC(=O)CCSCCC(=O)OC,,inactive
CC(C)(O)C(=O)c1ccccc1,,inactive
CCCCCOC(=O)CCCCC,,inactive
OCCOc1ccc(OCCO)cc1,,inactive
N[C@H]1CN(c2c(F)cc3c(=O)c(C(=O)O)cn(C4C[C@H]4F)c3c2Cl)CC12CC2 (stereo not given in full),,inactive
COc1ccc2c(c1)c(CC(=O)OCC(=O)O)c(C)n2C(=O)c1ccc(Cl)cc1,,inactive
COc1ccc2c(c1)CCCC2=O,,inactive
OC[C@]1(O)OC[C@@H](O)[C@H](O)[C@@H]1O,,inactive
NC(=O)Nc1ccccc1,,inactive
CCS(=O)(=O)c1ccc(OC)c(C(=O)OC)c1,,inactive
COc1ccc(CCN(C)CCCC(C#N)(c2cc(OC)c(OC)c(OC)c2)C(C)C)cc1OC (stereo not given),,inactive

SMILES,cytotoxicity increase,Potency
CCCC(=O)O[C@]1(C(=O)CO)CC[C@H]2[C@@H]3CCC4=CC(=O)CC[C@]4(C)[C@H]3[C@@H](O)C[C@@]21C,,inactive
CCCCCCOC(=O)CCCCC(=O)OCCCCCC,,inactive
CCOC(C)(C)C,,inactive
CCO/C([O-])=N/c1c[n+](N2CCOCC2)no1,,inactive
O=C1CCCCCCCCCCCN1,,inactive
C=C(C)CS(=O)(=O)O,,inactive
Brc1c(NC2=NCCN2)ccc2nccnc12,,inactive
CCN1CCC[C@H]1CNC(=O)c1c(O)c(Cl)cc(Cl)c1OC,,inactive
O=C(O)Cc1ccc(CCNS(=O)(=O)c2ccc(Cl)cc2)cc1,,inactive
CCOc1ccc(C(=O)OCCN(CC)CC)cc1,,inactive
CCOC(=O)CCC(C)=O,,inactive
CCO[Si](CCC1CCC2OC2C1)(OCC)OCC (stereo not given),,inactive
CCN1CCC[C@H]1CNC(=O)c1cc(S(N)(=O)=O)ccc1OC,,inactive
CC(C)=CCCC(C)CC(=O)O (stereo not given),,inactive
CCOC(=O)c1c(C)n(C)c2ccc(O)cc12,,inactive
COc1c(N2C[C@@H]3CCCN[C@@H]3C2)c(F)cc2c(=O)c(C(=O)O)cn(C3CC3)c12,,inactive
CC(C)OC(=O)c1ccccc1,,inactive
